Test systems include NCI-H23 lung; NCI-H226 lung; NCI-H322M lung; HOP-62 NSCLC; NCI-H460 lung; HOP-92 NSCLC; A549/ATCC NSCLC; 786-0 renal; COLO 205 colon; DU-145 prostate; K-562 leukemia; MALME-3M melanoma; MDA-MB-231 breast; SF-268 CNS; SF-295 CNS; SF-539 CNS; M14 melanoma; RXF 393 renal; UACC-257 melanoma.
What all share (assay): NCI-60 one-dose screen, 48 h (100 = growth as untreated, 0 = no growth, -100 = all killed)
Holding throughout (conditions): 10 µM

SMILES strings stand for the structures. This is part of a sample that, as a whole, favours compounds with a hit. Of some 83,000 tested, about 20% had one in any assay.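 Note: values are percent growth. 100 is the growth of untreated cells, values between 100 and 0 indicate rising inhibition; between -100 and 0 indicates cell death.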 Unmarked numbers belong to inactive results. Active and inactive are the calls of the source. How the source made its calls: active means growth percent below 10; inactive means the rest.

In PubChem BioAssay (NCI) one finds growth data, which are given here for nine compounds.

Regarding `COc1cc2c(cc1OC)[C@H](C(=O)O)[C@@H](c1ccc(OC(C)C)c(OC)c1)N(C)C2=O`, the growth with NCI-H23 lung is 96.8%; in the experiment with NCI-H226 lung it was 89.9%; with NCI-H322M lung, 83.5%; in the experiment with HOP-62 NSCLC, 92.4%; in the experiment with NCI-H460 lung it was 105%; in the experiment with HOP-92 NSCLC it was 83.3%. The growth with A549/ATCC NSCLC was 106%; with 786-0 renal it was 100%; in the experiment on COLO 205 colon it was 118%; with DU-145 prostate it was 114%; in the experiment on K-562 leukemia, 99.6%; with MALME-3M melanoma it was 94.8%. In addition, the growth in the experiment with MDA-MB-231 breast was 104%; with SF-268 CNS, 116%; in the experiment on SF-295 CNS it was 94.5%; in the experiment with SF-539 CNS, 94.4%; in the experiment with M14 melanoma it was 104%.
For the compound `CCOC(=O)C1=C(Nc2ccc(Br)cc2)C(=O)N(CC)C1`, the growth was 98.8% with NCI-H23 lung; 86.3% in the experiment with NCI-H226 lung; 95.6% in the experiment on NCI-H322M lung; 85.9% with HOP-62 NSCLC; 107% with NCI-H460 lung; 48.3% in the experiment on HOP-92 NSCLC. Moreover, the growth is 98.8% with A549/ATCC NSCLC; 91.4% with 786-0 renal; 108% in the experiment on COLO 205 colon; 107% in the experiment on DU-145 prostate; 106% in the experiment with K-562 leukemia; 101% with MALME-3M melanoma. The growth with MDA-MB-231 breast is 81.8%; in the experiment on RXF 393 renal, 92.9%; in the experiment with SF-268 CNS, 96.8%; in the experiment on SF-295 CNS, 87%; in the experiment on SF-539 CNS, 84.9%; in the experiment on M14 melanoma, 110%.
Regarding `COc1cc(/C=C/C(=O)c2ccccc2)cc(OC)c1OC`, the growth with NCI-H23 lung is 78.1%; in the experiment on NCI-H226 lung, 98.7%; in the experiment on NCI-H322M lung, 95.5%; in the experiment on HOP-62 NSCLC it was 104%; with NCI-H460 lung, 70.7%; in the experiment on HOP-92 NSCLC, 76%. Moreover, the growth in the experiment with A549/ATCC NSCLC is 89.4%; in the experiment on 786-0 renal, 89%; in the experiment on COLO 205 colon, 48%; with DU-145 prostate it was 62.5%; in the experiment with K-562 leukemia, 11.4%; in the experiment with MALME-3M melanoma, 76.8%. Besides, the growth in the experiment on MDA-MB-231 breast is 79.1%; in the experiment on RXF 393 renal, 73.2%; in the experiment with SF-268 CNS, 57.9%; in the experiment on SF-295 CNS, -24.7% (active); with SF-539 CNS, 80.8%; with M14 melanoma, 74.6%.
Consider `CCN=c1cc2sc3cc(NCC)c(C)cc3nc-2cc1C`, for which the growth in the experiment with NCI-H23 lung is 5.46% (active); with NCI-H226 lung, 64.2%; in the experiment with NCI-H322M lung it was 27.3%; in the experiment with HOP-62 NSCLC, 29.4%; in the experiment on NCI-H460 lung, 1.61% (active); in the experiment with HOP-92 NSCLC, 16.3%. In addition, the growth was -40.3% (active) in the experiment with A549/ATCC NSCLC; 46.3% with 786-0 renal; -18.9% (active) with DU-145 prostate; 11.8% in the experiment on K-562 leukemia; -30.9% (active) with MALME-3M melanoma; 2.51% (active) in the experiment on MDA-MB-231 breast. Further, the growth is 74.7% in the experiment with RXF 393 renal; -11.3% (active) with SF-268 CNS; -72.4% (active) in the experiment on SF-295 CNS; -9.62% (active) in the experiment with SF-539 CNS; 6.74% (active) in the experiment with UACC-257 melanoma; 21.4% with M14 melanoma.
For the compound `O=C1OC(c2ccc(F)cc2)CC1CN1CCOCC1` (stereo unspecified), the growth in the experiment on NCI-H23 lung is 98.8%; in the experiment on NCI-H226 lung, 107%; in the experiment with NCI-H322M lung, 102%; with HOP-62 NSCLC, 101%; in the experiment with NCI-H460 lung, 108%; in the experiment with HOP-92 NSCLC it was 94.5%. In addition, the growth in the experiment on A549/ATCC NSCLC is 100%; in the experiment on 786-0 renal it was 105%; in the experiment on COLO 205 colon, 93.1%; with DU-145 prostate, 106%; in the experiment with K-562 leukemia, 113%; in the experiment on MALME-3M melanoma, 95.6%. Also, the growth with MDA-MB-231 breast is 105%; in the experiment on RXF 393 renal it was 111%; in the experiment with SF-268 CNS, 104%; in the experiment with SF-295 CNS, 89.9%; in the experiment on SF-539 CNS it was 96.9%; in the experiment on M14 melanoma, 104%.
`COc1ccc(/C(C#N)=C2C=C/C(=N/O)c3ccccc3\2)cc1`: the growth in the experiment with NCI-H23 lung was 27.7%; in the experiment with NCI-H226 lung, 36%; in the experiment on NCI-H322M lung, 48.5%; in the experiment with HOP-62 NSCLC, 35.3%; in the experiment on NCI-H460 lung, 3.48% (active); in the experiment with HOP-92 NSCLC it was 13.3%. For the same compound, the growth in the experiment with A549/ATCC NSCLC is 11.8%; in the experiment on 786-0 renal, 16.8%; in the experiment on COLO 205 colon, -73% (active); with DU-145 prostate, 10.1%; in the experiment with K-562 leukemia, 13.2%; in the experiment on MALME-3M melanoma, 51.4%. Moreover, the growth in the experiment with MDA-MB-231 breast was 10.2%; in the experiment on RXF 393 renal it was 53.9%; with SF-268 CNS, 18.6%; in the experiment on SF-295 CNS it was -38.6% (active); in the experiment with SF-539 CNS, -14.7% (active); with M14 melanoma, 7.1% (active).
Consider `O=C(Nc1ccccc1C(=O)NCC1CC1)c1cccs1`, for which the growth in the experiment with NCI-H23 lung is 109%; in the experiment with NCI-H226 lung it was 88.1%; in the experiment with NCI-H322M lung it was 126%; in the experiment with HOP-62 NSCLC, 103%; with NCI-H460 lung, 105%; with HOP-92 NSCLC, 71.6%. The growth in the experiment on A549/ATCC NSCLC is 102%; in the experiment on 786-0 renal it was 101%; in the experiment on COLO 205 colon it was 116%; with DU-145 prostate, 118%; in the experiment on K-562 leukemia it was 103%; in the experiment on MALME-3M melanoma it was 131%. The growth with MDA-MB-231 breast was 97.1%; with RXF 393 renal, 98.9%; with SF-268 CNS, 113%; in the experiment with SF-295 CNS it was 86.5%; in the experiment with SF-539 CNS it was 101%; with M14 melanoma it was 103%.
Regarding `COC(=O)CCCCC1=CCC2C(=O)C=C(O)C2C1` (stereo unspecified), the growth in the experiment on NCI-H23 lung was 100%; in the experiment on NCI-H226 lung, 102%; with NCI-H322M lung, 92.4%; in the experiment on HOP-62 NSCLC it was 91.8%; in the experiment with NCI-H460 lung it was 105%; in the experiment with HOP-92 NSCLC it was 85.2%. Besides, the growth in the experiment with A549/ATCC NSCLC was 98.7%; with 786-0 renal, 99.9%; with COLO 205 colon, 111%; in the experiment with DU-145 prostate, 104%; in the experiment on K-562 leukemia, 90.9%; in the experiment with MALME-3M melanoma, 106%. The growth was 106% with MDA-MB-231 breast; 103% in the experiment with RXF 393 renal; 104% with SF-268 CNS; 99.8% in the experiment with SF-539 CNS; 109% in the experiment on M14 melanoma.
`OC(c1ccccn1)C(O)c1ccccn1` (stereo unspecified): the growth in the experiment with NCI-H23 lung was 97.5%; in the experiment on NCI-H226 lung, 110%; in the experiment on NCI-H322M lung, 96.8%; in the experiment with HOP-62 NSCLC, 104%; in the experiment with NCI-H460 lung, 114%; with HOP-92 NSCLC, 98.9%. Besides, the growth is 95.3% in the experiment with A549/ATCC NSCLC; 99.5% with 786-0 renal; 105% in the experiment on COLO 205 colon; 115% in the experiment on DU-145 prostate; 96.8% in the experiment on K-562 leukemia; 122% in the experiment with MALME-3M melanoma. Besides, the growth was 108% with MDA-MB-231 breast; 123% in the experiment with RXF 393 renal; 102% in the experiment with SF-268 CNS; 118% in the experiment on SF-295 CNS; 102% in the experiment with SF-539 CNS; 102% in the experiment with UACC-257 melanoma. For the same compound, the growth with M14 melanoma is 103%.
